Data from the supplement of paper PMC10646978.
± gives the standard deviation.

Experiments:
Conditions in all cases: modulator concentration 10 µM
[1] = test system: RAW-Dual (murine macrophage reporter line); test: NF-kB reporter (SEAP) activity fold change vs agonist alone; higher = enhanced NF-kB activity
Summary of the method: (§1)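 In 384-well plates holding 50 000 RAW-Dual murine macrophage reporter cells per well, compound at 10 μM final was pre-incubated for 1 hour at 37 °C, after which a PRR agonist was added overnight. Supernatant SEAP read with QUANTI-Blue at 620 nm absorbance reported NF-κB, and Lucia luciferase read with QUANTI-Luc luminescence reported IRF. Fold change values come from dividing each reporter signal by the mean of agonist-only control wells on the same plate, averaged over replicate plates with propagated errors.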

[2] = test system: RAW-Dual (murine macrophage reporter line); test: IRF reporter (Lucia luciferase) activity fold change vs agonist alone; higher = enhanced IRF activity
Summary of the method: as §1

[3] = test system: RAW-Dual (murine macrophage reporter line); test: viability score (confluency relative to resting cells, overnight) (fraction); higher = more viable, active = viable (0.7 or more)
Summary of the method: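 A compound met the cutoff when both of two confluency masks exceeded 70% of resting cells. Those masks were made with IncuCyte software from IncuCyte images of RAW-Dual macrophages treated overnight at 10 μM final. This is the basis of the viability score, which is confluency relative to resting cells.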

[4] = agonist: CpG ODN 1826 0.5 ug/mL

SMILES | NF-kB reporter [1, 4] | NF-kB reporter ([1]; agonist: LPS 0.1 ug/mL) | NF-kB reporter ([1]; agonist: MPLA […]) | IRF reporter ([2]; agonist: 3'3'-cGAMP 10 ug/mL) | IRF reporter ([2]; agonist: LPS 0.1 ug/mL) | IRF reporter ([2]; agonist: MPLA […]) | viability score [3]
O=C(NC1CCCCC1)N(Cc1cnc2ccccn12)c1ccccc1 | 1.01 ± 0.1 | 1.14 ± 0.088 | 1.15 ± 0.059 | 0.997 ± 0.044 | 1.06 ± 0.053 | 1.05 ± 0.16 | 0.995 (active)
C[C@H](N[C@@H](CCc1ccccc1)C(=O)O)C(=O)N1CCC[C@H]1C(=O)O.O.O | 1.15 ± 0.086 | 1.09 ± 0.16 | 1.03 ± 0.073 | 1.17 ± 0.31 | 0.953 ± 0.057 | 0.906 ± 0.077 | 0.993 (active)
C=CCn1c(S)nnc1-c1cc(OC)c(OC)c(OC)c1 | 0.986 ± 0.076 | 1.05 ± 0.084 | 0.988 ± 0.11 | 0.97 ± 0.041 | 1.14 ± 0.18 | 1.08 ± 0.12 | 1.03 (active)
CCN1C(=O)CC(NCCc2ccc(S(N)(=O)=O)cc2)C1=O (configuration not stated) | 0.979 ± 0.056 | 1.03 ± 0.074 | 0.905 ± 0.065 | 0.961 ± 0.035 | 1.46 ± 0.19 | 1.22 ± 0.16 | 0.997 (active)
COc1ccc(C=C2C(=O)N(c3ccc(C(=O)O)cc3)N=C2C)cc1 | 0.794 ± 0.082 | 0.977 ± 0.072 | 1.02 ± 0.092 | 0.934 ± 0.052 | 1.22 ± 0.099 | 1.21 ± 0.17 | 1.01 (active)
O=c1c(O)c(-c2ccc(O)cc2O)oc2cc(O)cc(O)c12 | 1.03 ± 0.28 | 1.1 ± 0.066 | 1.01 ± 0.085 | 0.739 ± 0.027 | 1.11 ± 0.21 | 1.14 ± 0.14 | 1 (active)
